Source: PubChem (Broad Institute)
These entries were drawn from the full list.
aSyn UTR act – Activators working through SNCA 5'UTR binding (MLPCN); 300,000 compounds, 7.1% hits; activity score, % (tested at 7.5 µM), hits read low; alpha-synuclein 5'UTR reporter, activators screen; AID 1814; in the data active = activity score below about -60%
Each line names hits and unclear results; the compound was inactive in the other large screens.

CCCC(O)(CCC)C(=O)NN(C(=O)CCl)c1ccccc1	aSyn UTR act -69
COc1ccc2c(c1)CCc1c-2nc2ccccc2c1N1CCOCC1	aSyn UTR act -87
CCN(CC)c1ccc(NC(=O)c2cccnc2)cc1	aSyn UTR act -67.1
CC(C)Oc1ccccc1/C=N/Nc1ccccc1[N+](=O)[O-]	aSyn UTR act -209.4
CCc1ccc(Nc2ncc3c(n2)CC(C)(C)CC3=O)cc1	aSyn UTR act -141
O=C(c1ccccc1)c1nc[nH]c1C(=O)Nc1ccccc1	aSyn UTR act -91
O=C(COC(=O)C1CC1)Nc1ccc(N=Nc2ccccc2)cc1	aSyn UTR act -119
COc1cccc(C(=O)Nc2ccc3[nH]ncc3c2)c1	aSyn UTR act -75.8
O=C(COc1ncnc2ccccc12)c1ccc(Cl)cc1	aSyn UTR act -204
COCn1c(COc2ccc3ccccc3c2)nc2ccccc21	aSyn UTR act -92.0
CNc1ncc(C(=O)c2ccccc2)s1	aSyn UTR act -66
Cc1cc(/C=C2\SC(N)=NC2=O)c(C)n1-c1ccc(F)cc1	aSyn UTR act -62.3
CN(C)S(=O)(=O)c1ccc(NC(=O)c2ccccn2)cc1	aSyn UTR act -78.9
C/C(=N\NC(=O)c1cccs1)c1ccc2ccccc2c1	aSyn UTR act -92.1
Cc1cc(C)nc(N/N=C/c2ccccc2OCc2ccc(Br)cc2)n1	aSyn UTR act -144
CCOC(=O)c1cnn(-c2cc(Oc3ccccc3C)ncn2)c1N	aSyn UTR act -88
O=C(Nc1nccs1)c1ccc(COc2ccc(F)cc2)o1	aSyn UTR act -97
CCOC(=O)c1cnn(-c2ncnc3sc4c(c23)CCC4)c1N	aSyn UTR act -75
Cc1cccc(NC(=O)C(=O)NCCCc2ccccc2)c1	aSyn UTR act -77
S=C(c1ccc(-c2cccc(Cl)c2)o1)N1CCCCC1	aSyn UTR act -110.8
C/C(=N\NC(=O)c1cccs1)c1cccnc1	aSyn UTR act -83.3
CC(=O)Nc1ccc(/C=C/c2ccc3cccc([N+](=O)[O-])c3n2)cc1	aSyn UTR act -112
COc1ccc2[nH]c(C(=O)N/N=C/c3ccccc3OC)cc2c1	aSyn UTR act -119
Cc1c(C(=O)N/N=C/c2c(O)ccc3ccccc23)nnn1-c1nonc1N	none
CCCSc1nnc(NC(=O)c2ccco2)s1	aSyn UTR act -81
Cc1cc(NC(=O)/C=C/c2ccccc2Cl)n(-c2nc3ccccc3[nH]2)n1	aSyn UTR act -111
O=C(CCS(=O)(=O)c1ccccc1)Nc1nc2cc3c(cc2s1)OCO3	aSyn UTR act -65
CN(C(=O)COC(=O)/C=C/c1ccccc1[N+](=O)[O-])c1ccccc1	aSyn UTR act -68.7
Oc1ccc(N=Nc2ccccc2C(F)(F)F)c2cccnc12	none
Fc1cc(Br)ccc1NC(=S)Nc1ccccc1	aSyn UTR act -115.0
Cc1ccc(C(=O)/C=C\C(=O)c2ccc(C)cc2)cc1	aSyn UTR act -63
O=C(/C=C/Nc1ccc(Oc2ccccc2Cl)cc1)c1ccco1	aSyn UTR act -184
COc1ccc2nc(NC3=NCCC3)sc2c1	aSyn UTR act -179.0
Cc1ccccc1-n1ncc2c(SCC(=O)NCc3cccs3)ncnc21	aSyn UTR act -114
COc1ccc2occ(C(=O)c3ccccc3)c2c1	aSyn UTR act -133.4
N/C(=N\N=C\c1ccc(Br)o1)c1nonc1N	aSyn UTR act -116
Cc1cc(NC(=O)c2nn(C)c(C)c2Br)no1	aSyn UTR act -87.5
COc1ccc(CNC(=O)c2ccc(C(C)(C)C)cc2)cc1	aSyn UTR act -126
CCOc1ccc(-c2cc(C(=O)N3CCN(C)CC3)c3ccccc3n2)cc1	aSyn UTR act -136
N#CCCN1CCN(C(=S)c2ccc(-c3cccc(Cl)c3)o2)CC1	aSyn UTR act -89.3
CCOC(=O)c1cc2c(s1)-c1c(C)cccc1OC2	aSyn UTR act -164
CC1(C)Cc2c(sc3nc(-c4cccs4)n(N)c(=O)c23)CO1	aSyn UTR act -116
COc1cc([N+](=O)[O-])ccc1NC(=S)Nc1cccc(C(=O)O)c1	aSyn UTR act -72
COc1ccc(Cl)cc1Nc1nc(N)c2ccccc2n1	aSyn UTR act -103
CSc1nc2ccc(NC(=O)c3ccc(F)c(F)c3)cc2s1	aSyn UTR act -143
COc1ccc(CCN2CC(C(=O)NCCc3ccccc3)CC2=O)cc1OC (configuration not stated)	aSyn UTR act -97.3
O=C(NCc1ccccc1)c1cccc(COc2cc(Cl)ccc2Cl)c1	aSyn UTR act -143
COc1cccc(OCc2nc3ccccc3[nH]2)c1	aSyn UTR act -137
O=C1CCC(O)CCN1CCSc1ccccc1 (configuration not stated)	aSyn UTR act -92.9
CCN1CCN(/C=N/c2nc(C)cs2)CC1	aSyn UTR act -83.0
Cc1ccc2nc(-c3ccc(-c4ccccn4)s3)cn2c1	aSyn UTR act -111
C/C(=N/O)c1cccc(N2Cc3ccccc3C2)c1	aSyn UTR act -73.9
CCCCC(=O)Nc1ccc2c(c1)nc1n2CCOC1	aSyn UTR act -77
CCOC(=O)c1c(C)[nH]c(C(=O)CN2C(=O)NC3(CCCC3)C2=O)c1C	aSyn UTR act -67
Cc1ccc(S(=O)(=O)Nc2ccccc2-c2ccccc2)cc1	none
COCCSc1nnc(NC(=O)C2CCCCC2)s1	aSyn UTR act -63
COc1cccc(C(=O)Nc2ccc(NC(C)=O)cn2)c1	aSyn UTR act -129.2
COc1ccccc1-c1coc2cc(O)cc(O)c2c1=O	aSyn UTR act -71
COCCn1c(C(F)(F)F)ccc(NC(=O)c2ccccc2)c1=O	aSyn UTR act -96.5
CC1CCCC(C)N1C(=O)c1cc(-c2ccc(Cl)c(Cl)c2)on1 (configuration not stated)	aSyn UTR act -173
Cc1cc(N2CCOCC2)ccc1/C=C\[N+](=O)[O-]	aSyn UTR act -101
Cc1ccc(NC(=O)Nc2cccs2)cc1	aSyn UTR act -130.1
N#Cc1cc2c(nc1SCC(=O)Nc1sc3c(c1C#N)CCC3)CCC2	aSyn UTR act -141
COc1ccc(NC(=O)Nc2cc3oc4ccccc4c3cc2OC)cc1	aSyn UTR act -152
O=C(COc1ccccc1Br)Nc1ccc2c(c1)OCCCO2	aSyn UTR act -133.2
COc1ccc(CCNC(=O)c2coc(=O)c(Br)c2)cc1	aSyn UTR act -63
Cc1cc(C)n(-c2ccc(C(=O)Nc3ccc4c(c3)OCO4)cc2)n1	aSyn UTR act -173
Fc1ccccc1-c1csc(-c2cccnc2)n1	aSyn UTR act -105
COCn1c(-c2ccc(OC)cc2)nc2ccccc21	aSyn UTR act -192
Brc1ccc2oc3c(N4CCOCC4)ncnc3c2c1	aSyn UTR act -158
CC1CCc2c(nc3ncnn3c2NCCc2ccccc2F)C1 (configuration not stated)	aSyn UTR act -69.5
c1ccc(-c2nc3ccccc3[nH]2)nc1	aSyn UTR act -81
COc1ccc(-c2cc3ccc(O)cc3oc2=O)cc1	aSyn UTR act -64
Cc1ccc(NC(=O)Nc2cccc(C)n2)cc1	aSyn UTR act -75.8
O=c1c2[nH]c3ccccc3c2ncn1C1CCCCC1	aSyn UTR act -91
Cc1cccc(C)c1NC(=S)N=Nc1c(O)n(C)c2ccc(S(=O)(=O)N3CCOCC3)cc12	none
COc1ccc(Nc2oc(COc3ccc(OC)cc3)nc2C#N)cc1	none
